HNF4A DNA FP: change in binding of human HNF4 alpha to DNA; P41235; HNF4a-FITC DNA binding, fluorescence polarization, 1 h; activity change, % at 10 µM; 360,000 compounds, 0.3% hits; in the data active means activity change above about 30%, passing the limit was not always enough
IDE inh: inhibitors of human insulin-degrading enzyme in cells | inhibition, % at 5.59 µM | HEK cells, FAbetaB cleavage, fluorescence polarization | 320,000 compounds, 0.41% hits | AID 434962;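 active means percent inhibition above the average of all tested compounds plus 3 SD, set per screening campaign, cut at about 16% in these data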;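 further: IDE supplied by intact live HEK cells; FP after avidin binding of uncleaved biotin substrate so inhibition keeps polarization high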
Target sequence (P14735 whole entry, looked up): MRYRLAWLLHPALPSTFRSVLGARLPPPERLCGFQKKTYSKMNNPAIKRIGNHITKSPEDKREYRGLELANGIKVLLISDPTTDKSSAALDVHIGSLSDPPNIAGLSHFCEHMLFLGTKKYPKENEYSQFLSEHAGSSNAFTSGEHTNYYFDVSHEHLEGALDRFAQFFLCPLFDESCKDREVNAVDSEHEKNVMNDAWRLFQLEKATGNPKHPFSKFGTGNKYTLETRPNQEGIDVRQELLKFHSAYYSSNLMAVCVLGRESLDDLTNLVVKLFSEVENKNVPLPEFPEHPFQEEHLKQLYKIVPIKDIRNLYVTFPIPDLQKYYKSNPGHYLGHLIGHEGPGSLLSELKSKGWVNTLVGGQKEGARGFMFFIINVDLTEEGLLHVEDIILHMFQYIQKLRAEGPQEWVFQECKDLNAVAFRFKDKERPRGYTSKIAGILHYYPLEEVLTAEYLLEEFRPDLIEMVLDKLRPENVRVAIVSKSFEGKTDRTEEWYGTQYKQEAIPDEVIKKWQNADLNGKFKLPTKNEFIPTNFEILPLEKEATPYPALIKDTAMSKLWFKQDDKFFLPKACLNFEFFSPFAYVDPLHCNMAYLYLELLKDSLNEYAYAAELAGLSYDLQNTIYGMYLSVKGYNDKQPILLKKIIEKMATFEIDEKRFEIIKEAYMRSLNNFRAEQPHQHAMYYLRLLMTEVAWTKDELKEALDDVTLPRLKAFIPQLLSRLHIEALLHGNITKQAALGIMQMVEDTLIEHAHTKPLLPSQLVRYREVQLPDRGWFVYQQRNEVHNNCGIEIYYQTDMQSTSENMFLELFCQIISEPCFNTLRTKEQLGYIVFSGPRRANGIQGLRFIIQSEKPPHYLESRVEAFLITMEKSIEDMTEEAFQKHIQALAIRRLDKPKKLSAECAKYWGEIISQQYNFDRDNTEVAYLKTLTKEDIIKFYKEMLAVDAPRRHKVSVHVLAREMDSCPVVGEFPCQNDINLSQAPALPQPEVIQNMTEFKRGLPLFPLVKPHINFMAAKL
CRFR2-BP ag: CRF-BP/CRF-R2 complex agonism; HEK293 CRF-R2/CRF-BP, calcium dye fluorescence (FLIPR); percent of saturating CRF peptide response; activation, % at 13.2 µM; 350,000 compounds, 0.46% hits; AID 588473;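 active means activation of at least 50%, plus an integration ratio under a set limit after plate pattern correction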
IDE act: activators of human insulin-degrading enzyme in cells. 340,000 compounds, 0.073% hits. activation, % at 5.96 µM. AID 493087. HEK cells, FAbeta-B cleavage, fluorescence polarization; 0% vehicle, 100% cell-free pure enzyme wells. P14735;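 active means activation above the mean of all tested compounds plus 3 SD, set per screening campaign, cut at about 17% in these data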
TPT1 inh: inhibitors of Candida albicans tRNA 2'-phosphotransferase TPT1. 300,000 compounds, 0.81% hits. AID 1962. inhibition, % at 5 µM. recombinant caTPT1, FP RNA substrate dephosphorylation;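 active means inhibition above the mean of all tested compounds plus 3 SD, set per screening campaign, cut at about 24% in these data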
Numbers stand for hits; - = inactive; . = no result given. The list is not random: actives were taken first. Their share in the collection is about 1.4%.

SMILES | HNF4A DNA FP | IDE inh | CRFR2-BP ag | IDE act | TPT1 inh
CCOC(=O)C1=C(c2ccccc2)NC(N)=NC1c1ccc(OCc2ccc(Cl)cc2)c(OC)c1 (configuration not stated) | - | - | - | 19 | -
Cc1ccc(OCC(=O)Nc2sc3c(c2C#N)CC(C)(C)NC3(C)C)cc1 | - | - | - | - | -
CC(=O)Oc1ccc(Cl)cc1/C=C/c1ccc2ccccc2n1 | - | - | - | - | -
Cc1ccc(-n2nnnc2CN2CCCCC2)cc1 | - | - | - | - | -
Nc1nc2ncccn2c1-c1ccc(F)c(F)c1 | - | . | . | . | .
Brc1ccc(C2=CC(c3cccs3)n3ncnc3N2)cc1 (configuration not stated) | - | 88 | 318 | - | -
CC(C)c1cc(-c2cc(C(=O)NCc3ccccc3)on2)nc(NCC2CC2)n1 | - | - | 96 | - | -
CC1(C)Cc2cccc(OCC(=O)Nc3ccccc3C(F)(F)F)c2O1 | 40.5 | - | - | - | -
CCCCCCCCCCCCCCC[C@@H](O)[C@@H](N)CO | 121 | . | - | - | .
Cc1ccccc1S(=O)(=O)NC(=O)C1(C)CCN1C(=O)C(C)(C)c1ccccc1 (configuration not stated) | 39 | . | . | . | .
CCOC(=O)c1cccc(P(C)(C)=O)c1 | - | - | - | 19 | -
Nc1ccc2nc(CCc3ccccc3)[nH]c2c1 | - | - | - | - | -
CCOC(=O)CN1C(=O)S/C(=C/c2ccco2)C1=O | - | - | - | - | -
O=C(Cc1ccccc1)NN1C(=O)/C(=C/c2ccc(C(=O)O)cc2)SC1=S | - | - | - | - | -
CC1(C)CC(=O)C(C=Nc2ccc(O)c(N=CC3=C(O)CC(C)(C)CC3=O)c2)=C(O)C1 | - | - | - | - | -
CCN(CC(=O)Nc1ccc(NC(C)=O)cc1)C(=O)c1cc(CN2C(=O)c3ccccc3C2=O)ccc1OC | - | - | - | 18 | -
O=C1/C(=C\c2ccc(O)cc2)SC(=S)N1c1cccnc1 | - | 87.8 | - | - | -
C#CCOCCOCCOCCNc1nc(N2CCN(C(=O)CCCCCCCCCCNC(=O)Cn3cc(CCCCCN)nn3)CC2)nc(N2CCN(C(=O)CCCCCCCCCCNC(=O)[C@@H]([C@H](C)O)n3cc(C)nn3)CC2)n1 | - | - | - | 25.5 | -
O=C(Cn1c(NCCCCl)nc2ccccc21)c1ccccc1 | - | - | - | - | .
CC1(C)CC(=O)C(C=Nc2ccc(C(=O)c3ccccc3)cc2N=CC2=C(O)CC(C)(C)CC2=O)=C(O)C1 | - | - | 105 | - | -
COC(=O)c1nn(C)c(=O)[nH]c1=O | - | . | - | - | .
O=[N+]([O-])c1ccc(/C=N/Nc2nc(NCc3ccccc3)nc(N3CCOCC3)n2)cc1 | - | - | - | - | -
CCCCCCCNC(=O)C1(CC2CC(c3cccc(Br)c3)=NO2)CCNCC1 (configuration not stated) | - | - | - | 19 | -
C=CCN1CCN(C(=O)c2ccc3c(c2)OCO3)CC1 | - | - | - | - | -
COc1ccc2c(C)cc(SCC(=O)NC3CCCCC3)nc2c1 | - | - | - | - | .
SMILES | HNF4A DNA FP | IDE inh | CRFR2-BP ag | IDE act | TPT1 inh
Cc1ccc(-c2noc(CN3CCC(C(N)=O)CC3)n2)cc1 | - | - | 51 | - | -
N#Cc1c(-c2ccc(Cl)cc2)c2c([nH]c1=O)-c1ccccc1OC2 | - | 16 | - | - | -
CCCCCCCCCCCCCCCC[n+]1ccc(/C=N/O)cc1 | 40 | - | - | - | -
CCOc1ccc(N/C(N)=N/c2nc(C)cc(C)n2)cc1 | - | - | 141 | - | -
CCCCCCc1cc2cc(C(=O)Nc3cccc(OC)c3)c(=O)oc2cc1O | - | - | 57 | - | -
C#CCN1C(=O)S/C(=C\c2ccc(N3CCOCC3)cc2C)C1=O | - | - | - | - | -
O=C(NCC1CC1)c1onc(CSc2ccc(F)c(F)c2)c1C(=O)NCC1CC1 | - | - | - | 65 | -
C#CCOCCOCCOCCNc1nc(N2CCN(C(=O)C([C@@H](C)O)n3cc([C@@H](N)CCCCN)nn3)CC2)nc(N2CCN(C(=O)[C@H](CCCN=C(N)N)n3cc(C(N)[C@@H](C)CC)nn3)CC2)n1 (some centres not stated) | 61.1 | - | - | - | .
CCc1ccc(/C=N/N2CCN(c3ccccn3)CC2)cc1 | 61 | - | - | - | -
Cc1cc(C)c2c(c1)CC(C)(C)CC2=O | 57 | . | - | - | .
N#Cc1ccc(CCc2ccccc2)[nH]c1=O | - | . | - | - | .
CCOC(=O)C1=C(CSc2nc(-c3ccccc3)ccc2C#N)OC(N)=C(C#N)C1c1ccccc1 (configuration not stated) | 39 | - | - | - | -
O=C(N/N=C/c1cn(-c2ccccc2)nc1-c1ccc2c(c1)OCCO2)c1ccncc1 | - | - | - | 26 | -
CN(C)CCNc1ccc2nnn3c4ccc(O)cc4c(=O)c1c23 | - | . | - | - | .
CC(C)(C)c1ccc(C2=CC(c3ccccc3F)n3ncnc3N2)cc1 (configuration not stated) | - | - | - | - | -
Cn1c(=O)c(NCCO)c2c3c(cccc31)C(=O)c1ccccc1-2 | - | - | - | 54 | -
N#CCOC(=O)[C@H](Cc1ccccc1)N1C(=O)c2ccccc2C1=O | - | - | - | - | -
CC(C)S(=O)(=O)N1CCN(c2ccnc3cc(Cl)ccc23)CC1 | - | 23 | - | . | -
COc1ccc(C(=O)CC(=O)c2ccc(F)cc2)cc1 | - | - | - | . | -
CCc1nc2c(c(=O)c3ccccc3n2C)c(=O)n1C1CCCCCC1 | - | - | 226 | - | -
CC(C)c1ccc(C2/C(=C(/O)c3ccc(F)cc3)C(=O)C(=O)N2CCCN2CCOCC2)cc1 (configuration not stated) | - | - | - | - | -
CCOC(=O)C1CCN(Cc2nc3ccc([N+](=O)[O-])cc3c(=O)n2-c2ccc(OC)cc2OC)CC1 | - | - | - | - | -
CCOC(=O)C1CCCN(C(=O)Cn2ncc3c([nH]c4ccc(C)cc43)c2=O)C1 (configuration not stated) | - | - | - | - | -
Cc1cccc(NC(c2ccc(C)s2)c2ccc3ccc(C)nc3c2O)n1 (configuration not stated) | - | 22 | - | - | -
CCOC(=O)N1CCN(c2nc(-c3ccc(F)cc3)cs2)CC1 | - | 17 | - | - | -
SMILES | HNF4A DNA FP | IDE inh | CRFR2-BP ag | IDE act | TPT1 inh
CCN1CCSc2ccc(C(=O)NCc3ccccc3F)cc21 | - | - | 280 | - | -
O=C1/C(=C\c2cccc([N+](=O)[O-])c2O)SC(=S)N1Cc1ccccc1 | - | - | - | - | -
Fc1ccc(Br)cc1C1C=C(c2cccnc2)Nc2ncnn21 (configuration not stated) | - | - | 53 | - | -
COCCNC(=O)C1(C)CCN(C(=O)c2sc(-c3ccccc3)nc2C)C1 (configuration not stated) | - | . | . | . | .
COc1ccc(-c2[nH]c(-c3ccc(C)cc3)nc2SCC(=O)Nc2nccs2)cc1 | 30 | - | - | - | -
COc1ccc(Cn2c(C3CCCCC3)nc3c(c(=O)c4ccccc4n3C)c2=O)cc1 | . | - | - | . | -
O=c1cc(-c2ccccc2)nc2c(-c3ccccc3)c(C(F)(F)F)[nH]n12 | - | - | - | . | -

Bioassay records as filed in PubChem BioAssay.
